Test results: PubChem BioAssay (NCI)
About 83,000 compounds went through this panel and 20% of them were active in at least one assay; those are over-represented in the sample as a whole.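 Percent growth is the endpoint: 0 to 100 indicates growth inhibition (40 means 60% inhibition), 0 means no net growth, and negative values indicate cell death.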

Key:
Assay in all cases: NCI-60 one-dose screen, 48 h (100 = growth as untreated, 0 = no growth, -100 = all killed); active = growth percent below 10; inactive = the rest
NCI-H23 lung = details: 10 µM unless noted
NCI-H226 lung = details: 10 µM unless noted
NCI-H322M lung = details: 10 µM unless noted
NCI-H460 lung = details: 10 µM unless noted
HOP-92 NSCLC = details: 10 µM
NCI-H522 lung = details: 10 µM
A549/ATCC NSCLC = details: 10 µM unless noted
786-0 renal = details: 10 µM unless noted
COLO 205 colon = details: 10 µM unless noted

Measured: growth

CC(C)(C)C(=O)CCCCCCCC/C=C/CCCC(O)c1ccco1 (configuration not stated)
inactive: NCI-H23 lung 102% | NCI-H226 lung 112% | NCI-H322M lung 95.5% | NCI-H460 lung 112% | HOP-92 NSCLC 79.1% | NCI-H522 lung 120% | A549/ATCC NSCLC 108% | 786-0 renal 94.5% | COLO 205 colon 124%

c1cc[c]([Bi]([c]2ccccc2)[c]2ccccc2)cc1
inactive: NCI-H23 lung 93.9% | NCI-H226 lung 95.8% | NCI-H322M lung 88% | NCI-H460 lung 96.2% | HOP-92 NSCLC 74.1% | NCI-H522 lung 104% | A549/ATCC NSCLC 102% | 786-0 renal 94% | COLO 205 colon 105%

O=C(Cc1ccccc1[N+](=O)[O-])c1ccc2c(c1)OCO2
inactive: NCI-H23 lung 99.3% | NCI-H226 lung 97.1% | NCI-H322M lung 103% | NCI-H460 lung 101% | HOP-92 NSCLC 82% | NCI-H522 lung 91.7% | A549/ATCC NSCLC 98.1% | 786-0 renal 94.3% | COLO 205 colon 116%
